The record followed here is PubChem BioAssay (EPA / NIEHS).

Active and inactive are the calls of the source. The calls were made as follows: active = hit-call score of the fitted dose curve at least 0.9, where 1 is the maximum; inactive = score below 0.9.

Holding throughout (settings): mRNA level, 48 h; actives raise or lower the signal
Read-out in assay [1]: MicroRNA 122 (MIR122), gene 406906
The assay can be described thus: LTEA_HepaRG_MIR122: Life Technologies and Expression Analysis (LTEA) Assay for MicroRNA 122 (MIR122) using HepaRG (AID 2283516). Also: the transcript read is the microRNA miR-122. Summed up: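 HepaRG, 48 h exposure, 8-pt half-log from 100 uM, 0.5% DMSO; TaqMan qRT-PCR; bidirectional fit vs DMSO.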

Read-out in assay [2]: matrix metalloproteinase-10 (MMP10), MMP10 (gene 4319)
Kind of assay: LTEA_HepaRG_MMP10: Life Technologies and Expression Analysis (LTEA) Assay for matrix metalloproteinase-10 (MMP10) using HepaRG (AID 2283517). Summed up:
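Differentiated HepaRG cells in serum-free induction medium exposed 48 h in duplicate to 8-point half-log series up to 100 uM in 0.5% DMSO. mRNA quantified by qRT-PCR, normalised to ACTB, GAPDH, POLR2A; bidirectional fit versus DMSO.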

Read-out in the next assay: MYC, MYC (gene 4609)
Kind of assay: LTEA_HepaRG_MYC: Life Technologies and Expression Analysis (LTEA) Assay for MYC using HepaRG (AID 2283518). Summed up: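 Expression changes were scored by TaqMan qRT-PCR with ACTB, GAPDH and POLR2A normalization. Cultures in serum-free induction medium received duplicate 8-point concentration series, highest 100 uM, for 48 h; DMSO (0.5%) served as baseline.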

Read-out in assay [3]: matrix metalloproteinase-3 (MMP3), MMP3 (gene 4314)
Kind of assay: LTEA_HepaRG_MMP3: Life Technologies and Expression Analysis (LTEA) Assay for matrix metalloproteinase-3 (MMP3) using HepaRG (AID 2283519). In a few lines: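 HepaRG cells (~100,000/well) in serum-free induction medium were dosed in duplicate for 48 h with an 8-point half-log series from 100 uM, 0.5% DMSO. MMP3 mRNA was quantified by Fluidigm TaqMan qRT-PCR, normalized to three housekeeping genes.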

Read-out in assay [4]: Paternally Expressed 10 (PEG10), PEG10 (gene 23089)
Kind of assay: LTEA_HepaRG_PEG10: Life Technologies and Expression Analysis (LTEA) Assay for Paternally Expressed 10 (PEG10) using HepaRG (AID 2283520).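 As to AC50: PEG10 transcript by qRT-PCR normalised to ACTB GAPDH and POLR2A.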 In a few lines: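 Chemicals tested on HepaRG cells for 48 h, highest concentration 100 uM. PEG10 expression assessed by qRT-PCR relative to DMSO control.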

Read-out in assay [5]: Nuclear factor NF-kappa-B p105 subunit (Homo sapiens) (UniProt P19838)
The assay can be described thus: LTEA_HepaRG_NFKB1: Life Technologies and Expression Analysis (LTEA) Assay for Nuclear Factor Kappa B Subunit 1 (NFKB1) using HepaRG (AID 2283521).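 Also: TaqMan qRT-PCR transcript normalised to ACTB GAPDH and POLR2A housekeeping genes.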 In a few lines:
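NFKB1 transcript was measured by TaqMan qRT-PCR on Fluidigm arrays, normalised to three housekeeping genes and fitted in both directions against 0.5% DMSO. HepaRG cells were dosed in duplicate for 48 h in serum-free induction medium, eight half-log steps from 100 uM.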

Read-out in assay [6]: Protein phosphatase 2A (PPP2R4), PTPA (gene 5524)
The assay can be described thus: LTEA_HepaRG_PPP2R4: Life Technologies and Expression Analysis (LTEA) Assay for Protein phosphatase 2A (PPP2R4) using HepaRG (AID 2283522). Summed up:
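Gene-expression endpoint in HepaRG hepatic cells: 48 h treatment across eight half-log concentrations up to 100 uM in 0.5% DMSO. PPP2R4 mRNA by qRT-PCR, normalized to three endogenous control genes.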

Read-out in assay [7]: solute carrier (SLC22A1), SLC22A1 (gene 6580)
Kind of assay: LTEA_HepaRG_SLC22A1: Life Technologies and Expression Analysis (LTEA) Assay for solute carrier (SLC22A1) using HepaRG (AID 2283524). In a few lines: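 Differentiated human HepaRG cells in serum-free induction medium, exposed 48 h in duplicate to 8-point half-log series from 100 µM top in 0.5% DMSO. SLC22A1 mRNA by TaqMan qRT-PCR normalized to ACTB, GAPDH, POLR2A; bidirectional fit versus DMSO.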

Read-out in assay [8]: Pyruvate Dehydrogenase Kinase 4 (PDK4), PDK4 (gene 5166)
The assay can be described thus: LTEA_HepaRG_PDK4: Life Technologies and Expression Analysis (LTEA) Assay for Pyruvate Dehydrogenase Kinase 4 (PDK4) using HepaRG (AID 2283525). In a few lines:
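HepaRG cells plated 48 h, then switched to serum-free induction medium and exposed in duplicate for 48 h to 8 half-log concentrations from 100 uM in 0.5% DMSO. PDK4 mRNA measured by qRT-PCR, normalized to ACTB, GAPDH and POLR2A; bidirectional fit versus DMSO.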

Read-out in assay [9]: Phosphatase and tensin (PTEN), PTEN (gene 5728)
The assay can be described thus: LTEA_HepaRG_PTEN: Life Technologies and Expression Analysis (LTEA) Assay for Phosphatase and tensin (PTEN) using HepaRG (AID 2283523). Summed up:
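HepaRG cells, 48 h after plating, exposed in duplicate for 48 h in serum-free induction medium to 8 half-log concentrations up to 100 uM (0.5% DMSO). PTEN mRNA by qRT-PCR, normalized to ACTB, GAPDH, POLR2A; bidirectional fit versus DMSO.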

Sequence of Nuclear factor NF-kappa-B p105 subunit (Homo sapiens) (P19838 whole entry, looked up): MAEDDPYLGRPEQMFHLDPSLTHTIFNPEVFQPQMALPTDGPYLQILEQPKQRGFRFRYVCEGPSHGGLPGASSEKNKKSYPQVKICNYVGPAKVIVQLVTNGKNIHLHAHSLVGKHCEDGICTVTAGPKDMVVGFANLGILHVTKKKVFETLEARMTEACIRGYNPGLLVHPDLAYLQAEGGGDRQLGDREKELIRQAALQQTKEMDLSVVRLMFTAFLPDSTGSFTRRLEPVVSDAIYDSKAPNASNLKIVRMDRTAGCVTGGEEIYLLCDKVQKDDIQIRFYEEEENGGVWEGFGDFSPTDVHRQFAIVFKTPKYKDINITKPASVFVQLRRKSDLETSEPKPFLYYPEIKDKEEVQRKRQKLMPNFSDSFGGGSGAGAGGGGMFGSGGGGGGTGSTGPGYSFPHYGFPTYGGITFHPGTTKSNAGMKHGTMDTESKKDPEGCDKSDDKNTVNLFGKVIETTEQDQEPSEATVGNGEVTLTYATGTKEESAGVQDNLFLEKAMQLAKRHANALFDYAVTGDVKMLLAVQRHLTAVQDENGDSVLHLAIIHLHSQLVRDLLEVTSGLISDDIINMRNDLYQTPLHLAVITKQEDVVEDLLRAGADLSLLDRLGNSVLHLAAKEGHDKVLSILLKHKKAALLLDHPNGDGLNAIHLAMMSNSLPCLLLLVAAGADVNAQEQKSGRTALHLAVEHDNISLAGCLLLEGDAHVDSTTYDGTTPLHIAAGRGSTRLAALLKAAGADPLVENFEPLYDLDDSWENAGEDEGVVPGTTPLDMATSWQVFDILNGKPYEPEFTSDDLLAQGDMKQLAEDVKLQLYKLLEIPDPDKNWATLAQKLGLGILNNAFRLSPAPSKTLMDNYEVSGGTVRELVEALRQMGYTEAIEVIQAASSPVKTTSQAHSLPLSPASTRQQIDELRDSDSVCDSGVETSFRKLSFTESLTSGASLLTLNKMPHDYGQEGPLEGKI

Turning to `CN(C)C(=O)Nc1cccc(C(F)(F)F)c1`, the outcome in assay [1] was “inactive”; in [2], “inactive”; in the assay with MYC, MYC (gene 4609) it was “inactive”; in assay [4], “inactive”; in assay [5] it was “inactive”; in [6], “inactive”. The compound was classed as inactive in assay [7] and in assay [8]. Moreover, in assay [3], the AC50 is 82.7 µM (active).

Regarding `COP(=O)(OC)SCn1c(=O)oc2cc(Cl)cnc21`, the outcome in assay [1] was “inactive”; in assay [2], “inactive”; with MYC, MYC (gene 4609), “inactive”; in [3] it was “inactive”; in assay [5], “inactive”; in [6], “inactive”. Moreover, the result in assay [9] and in [8] was inactive. Also, the AC50 in assay [4] is 62.4 µM (active); in assay [7], 50 µM (active).

Take `O=[N+]([O-])c1cc(C(F)(F)F)c(Cl)c([N+](=O)[O-])c1Nc1ncc(C(F)(F)F)cc1Cl`: the concentration at half-maximal activity (AC50) was 15.8 µM (active) in [1]; 24.8 µM (active) in assay [2]; 25 µM (active) in assay [3]; 49.2 µM (active) in [4]; 65.2 µM (active) in [6]; 17.8 µM (active) in [7]. In addition, the half-maximal activity concentration (AC50) in [8] was 34 µM (active). Besides, the outcome in the assay with MYC, MYC (gene 4609) is “inactive”; in assay [5] it was “inactive”.

Take `CCCSP(=O)(OCC)SCCC`: the outcome is “inactive” in assay [1]; “inactive” in [2]; “inactive” with MYC, MYC (gene 4609); “inactive” in assay [3]; “inactive” in assay [4]; “inactive” in assay [6]. The compound was classed as inactive in assay [8]. In assay [7], the AC50 is 10.2 µM (active).

With `CCOP(=O)(OCC)Oc1cc(C)nc(C(C)C)n1`, the outcome in assay [1] was “inactive”; in assay [2], “inactive”; with MYC, MYC (gene 4609) it was “inactive”; in [3], “inactive”; in [4], “inactive”; in [6], “inactive”. The result in assay [7] and in assay [8] was inactive.

Regarding `CCCCSP(=O)(SCCCC)SCCCC`, the outcome in [1] was “inactive”; in [2], “inactive”; with MYC, MYC (gene 4609) it was “inactive”; in assay [3], “inactive”; in assay [4], “inactive”; in assay [6], “inactive”. Moreover, the AC50 is 78.9 µM (active) in assay [7] and 77.5 µM (active) in assay [8].

As for `CC(Oc1cccc(Cl)c1)C(=O)O` (stereo not drawn), the outcome is “inactive” in assay [1]; “inactive” in assay [2]; “inactive” with MYC, MYC (gene 4609); “inactive” in [3]; “inactive” in assay [4]; “inactive” in [6]. Besides, the call in assay [7] and in assay [8] was inactive.

Turning to `COP(=O)(NC(C)=O)SC` (stereo not drawn), the outcome is “inactive” in [1]; “inactive” in assay [2]; “inactive” in the assay with MYC, MYC (gene 4609); “inactive” in [3]; “inactive” in assay [4]; “inactive” in assay [6]. The outcome in assay [7] and in [8] was inactive.

For the compound `CN1COCN(Cc2cnc(Cl)s2)C1=N[N+](=O)[O-]`, the outcome was “inactive” in assay [1]; “inactive” in assay [2]; “inactive” with MYC, MYC (gene 4609); “inactive” in assay [3]; “inactive” in assay [4]; “inactive” in [5]. Also, the result in assay [6], in assay [7] and in assay [8] was inactive.

As for `CCCCN(CC)c1c([N+](=O)[O-])cc(C(F)(F)F)cc1[N+](=O)[O-]`, the outcome in assay [1] was “inactive”; in assay [2], “inactive”; in the assay with MYC, MYC (gene 4609), “inactive”; in [3], “inactive”; in [4], “inactive”; in assay [5] it was “inactive”. Moreover, the call in assay [6], in assay [7] and in assay [8] was inactive.

Regarding `C#CCC1=C(C)C(OC(=O)C2C(C=C(C)C)C2(C)C)CC1=O` (stereo not drawn), the outcome in [1] is “inactive”; in assay [2] it was “inactive”; with MYC, MYC (gene 4609), “inactive”; in assay [4], “inactive”; in [6], “inactive”. Moreover, the AC50 in assay [3] is 81.9 µM (active); in [7], 74.1 µM (active); in assay [8], 9.87 µM (active).

For `CCC(=O)Nc1ccc(Cl)c(Cl)c1`, the compound was called inactive in [1], in assay [2], in assay [3], in [6], in assay [9] and in assay [8]. For the same compound, the AC50 with MYC, MYC (gene 4609) was 50 µM (active); in assay [4], 65 µM (active); in [7] it was 50 µM (active).

As to `CCc1cnc(C2=NC(C)(C(C)C)C(=O)N2)c(C(=O)O)c1` (stereo not drawn), the outcome in assay [1] is “inactive”; in assay [2], “inactive”; with MYC, MYC (gene 4609), “inactive”; in [3], “inactive”; in assay [4], “inactive”; in [6], “inactive”. The compound was classed as inactive in [7] and in [8].

Take `CC(C1CC1)C(O)(Cn1cncn1)c1ccc(Cl)cc1` (stereo not drawn): the outcome in [1] was “inactive”; in [2], “inactive”; with MYC, MYC (gene 4609), “inactive”; in [4], “inactive”; in assay [5], “inactive”; in assay [6], “inactive”. Moreover, the compound was called inactive in [9] and in [8]. In addition, the AC50 in assay [7] was 66.9 µM (active).

`CC(C)=CC1C(C(=O)OCN2C(=O)C3=C(CCCC3)C2=O)C1(C)C` (stereo not drawn): the result in assay [1], in [2], in assay [3], in assay [4], in assay [6] and in assay [9] was inactive. The result in assay [7] and in assay [8] was inactive.

In the case of `CCOC(=O)COc1cc(-c2nn(C)c(OC(F)F)c2Cl)c(F)cc1Cl`, the outcome in [1] was “inactive”; in [2], “inactive”; with MYC, MYC (gene 4609) it was “inactive”; in assay [3], “inactive”; in assay [4], “inactive”; in [5] it was “inactive”. Also, the outcome in assay [6], in assay [7] and in assay [8] was inactive.

For `O=c1ccc(=O)[nH][nH]1`, the outcome in assay [1] was “inactive”; in [2] it was “inactive”; with MYC, MYC (gene 4609) it was “inactive”; in [3], “inactive”; in assay [4], “inactive”; in assay [5], “inactive”. The compound was classed as inactive in assay [6], in assay [7] and in assay [8].

In the case of `CC[C@H](C)[C@H]1O[C@]2(C=C[C@@H]1C)C[C@@H]1C[C@@H](C/C=C(\C)[C@@H](O[C@H]3C[C@H](OC)[C@@H](O[C@H]4C[C@H](OC)[C@@H](NC)[C@H](C)O4)[C@H](C)O3)[C@@H](C)/C=C/C=C3\CO[C@@H]4[C@H](O)C(C)=C[C@@H](C(=O)O1)[C@]34O)O2`, the AC50 in assay [1] was 55.6 µM (active); in assay [2], 29.4 µM (active); with MYC, MYC (gene 4609), 32 µM (active); in assay [3], 92.9 µM (active); in [4], 13.3 µM (active); in [6] it was 33.3 µM (active). Besides, the values for the AC50 in assay [7] and in assay [8] were 23.8 µM (active) and 91.9 µM (active), respectively.

In the case of `CSC1=N[C@@](C)(c2ccccc2)C(=O)N1Nc1ccccc1`, the AC50 in assay [1] is 50 µM (active); with MYC, MYC (gene 4609) it was 31.2 µM (active); in assay [4], 20.1 µM (active); in assay [7], 34.2 µM (active); in [8], 12.7 µM (active). For the same compound, the compound was classed as inactive in assay [2], in [3], in assay [6] and in assay [9].

For orientation: AC50 means the concentration giving half of the maximal activity seen.
